“And” between values parts separate entries of the source, which are not always exact repeats. Identical values can stand only once. Where a structure was tested more than once in an assay, its records may differ in their call. The source made the active and inactive calls. The calls were made as follows: active = hit-call score of the fitted dose curve at least 0.9, where 1 is the maximum; inactive = score below 0.9.
The compounds below were run on Interleukin-1 alpha (IL1a), IL1A (gene 3552) (assay: BSK_BE3C_IL1a: BioMAP Diversity Plus: BE3C Assay for Interleukin-1 alpha (IL1a) Biomarker Activity (AID 2283016)). Details: primary human bronchial epithelial cells; actives raise or lower the signal.
Protocol: BSK_BE3C is a cell-based, multiplexed-readout assay that uses bronchial epithelial cell, a human lung primary cell, with measurements taken at 24 hours after chemical dosing in a 96-well plate.BSK_BE3C_IL1a is an assay component measured in the BSK_BE3C assay. It measures IL-1a antibody related to regulation of gene expression using ELISA technology.Data from the assay component BSK_BE3C_IL1a was analyzed into 1 assay endpoint. This assay endpoint, BSK_BE3C_IL1a, was analyzed with bidirectional fitting relative to DMSO as the negative control and baseline of activity. Using a type of binding reporter, gain or loss-of-signal activity can be used to understand changes in the signaling as they relate to the gene IL1A. Furthermore, this assay endpoint can be referred to as a primary readout, because this assay has produced multiple assay endpoints where this one serves a signaling function. To generalize the intended target to other relatable targets, this assay endpoint is annotated to the cytokine intended target family, where the subfamily is interleukins.
The levels of cell surface (or secreted, indicated by the prefix "s") biomarker endpoints were measured by ELISA. Overt cytotoxicity to cells in confluent adherent cultures (all systems other than the BT system) was assessed by measuring total protein levels using sulforhodamine B (SRB) staining in parallel cultures at the time of biomarker measurements, indicated as SRB endpoints. For proliferation assays for adherent cell types, individual cell types are cultured at sub-confluence and relative cell numbers quantified by SRB staining at time points optimized for each system (48 h: 3C and CASM3C systems; 72 h: BT and HDF3CGF systems; 96 h: SAg system). SRB was performed by staining cells with 0.1% SRB after fixation with 10% TCA and reading wells at 560 nm.Viability and proliferation of PBMC (T cells) was quantified by Alamar Blue reduction for the SAg and BT systems. For PBMC viability (referred to as PBMC Cytotoxicity within the assay endpoint names), cells were plated (75,000/well in a 96-well plate) and then chemical samples added for 1 h before addition of activators, SEB and TSST-1 (20 ng/mL final concentration each). Cells were incubated for 90 h. Then, Alamar Blue (20 uL/well) (Invitrogen, Cat DAL1100) was added for 6 h, and the plates were read with a fluorescence microplate reader at 546/580 nm (excitation/emission). For PBMC proliferation, cells were plated and activated as above but incubated for only 16 h prior to addition of Alamar Blue. Plates were read after 6 h.

Question: `O=Cc1ccco1` was tested. Which outcome did it give?
Answer: The outcome was “inactive”.

Question: With `CCCCCCCCOC(=O)c1ccc(C(=O)OCCCCCCCC)c(C(=O)OCCCCCCCC)c1` as the compound, how does the outcome read?
Answer: Its outcome is “inactive”.

Question: For `CS(=O)(=O)NC(=O)c1cc(Oc2ccc(C(F)(F)F)cc2Cl)ccc1[N+](=O)[O-]`, which outcome is on record?
Answer: The outcome was “inactive”.

Question: For `CN(C)[C@@H]1C(=O)C(C(N)=O)=C(O)[C@@]2(O)C(=O)C3=C(O)c4c(O)cccc4[C@@](C)(O)[C@H]3C[C@@H]12`, which outcome is on record?
Answer: Its outcome is “inactive”.

Question: Which outcome does the source give for `CCCCCOC(=O)c1ccccc1C(=O)OCCCCC` here?
Answer: Its outcome is “inactive”.

Question: How did the outcome turn out when `CC(C)(OOC(C)(C)c1ccccc1)c1ccccc1` was run?
Answer: Its outcome is “inactive”.

Question: With `CCN(CC)N=O` as the compound, how does the outcome read?
Answer: The outcome was “inactive”.

Question: How did the outcome turn out when `Cc1ccc(N)c(N)c1` was run?
Answer: Its outcome is “inactive”.

Question: For `COP(=S)(OC)SCN1C(=O)c2ccccc2C1=O`, which outcome is on record?
Answer: Its outcome is “inactive”.

Question: How did the outcome turn out when `CN(C)c1ccccc1` was run?
Answer: The outcome was “inactive”.

Question: How did the outcome turn out when `Cc1ccc(N)cc1` was run?
Answer: The outcome was “inactive”.

Question: For `Clc1ccccc1Cl`, which outcome is on record?
Answer: The outcome was “inactive”.

Question: How did the outcome turn out when `[As]#[In]` was run?
Answer: Its outcome is “inactive”.

Question: Which outcome does the source give for `O=C(O)C1C2CCC(O2)C1C(=O)O` (stereo not given) here?
Answer: The outcome was “inactive”.

Question: With `CC(C)(C)OOC(=O)c1ccccc1` as the compound, how does the outcome read?
Answer: Its outcome is “inactive”.

Question: `Nc1ccc(N=Nc2ccccc2)cc1` was tested. Which outcome did it give?
Answer: Its outcome is “inactive”.

Question: How did the AC50 turn out when `CCCCCCCCn1sccc1=O` was run?
Answer: The AC50 was 8.59 µM (active).

Question: For `CCNS(=O)(=O)C(F)(F)C(F)(F)C(F)(F)C(F)(F)C(F)(F)C(F)(F)C(F)(F)C(F)(F)F`, which AC50 is on record?
Answer: Its AC50 is 44.5 µM (active) and 21.9 µM (active).

Question: And the outcome?
Answer: Its outcome is “inactive”.

Question: How did the AC50 turn out when `O=C(N[C@H](c1ccccc1)[C@@H]1CN2CCC1CC2)c1c(Cl)ccc(C(F)(F)F)c1Cl` was run?
Answer: The AC50 was 44.5 µM (active).

Question: With `Brc1ccc(Oc2ccccc2)cc1` as the compound, how does the outcome read?
Answer: Its outcome is “inactive”.

Question: Which outcome does the source give for `Nc1ccc(Cl)cc1N` here?
Answer: Its outcome is “inactive”.

Question: For `O=P(OCCCl)(OCCCl)OCCCl`, which outcome is on record?
Answer: The outcome was “inactive”.

Question: How did the outcome turn out when `OCCOCCO` was run?
Answer: The outcome was “inactive”.

Question: `CCCCC(CC)COC(=O)c1ccc(C(=O)OCC(CC)CCCC)c(C(=O)OCC(CC)CCCC)c1` (stereo not given) was tested. Which outcome did it give?
Answer: Its outcome is “inactive”.

Question: Which outcome does the source give for `CCC12COCN1COC2` here?
Answer: Its outcome is “inactive”.

Question: With `Nc1ccc([N+](=O)[O-])cc1` as the compound, how does the outcome read?
Answer: Its outcome is “inactive”.

Question: How did the outcome turn out when `C=CCc1ccc2c(c1)OCO2` was run?
Answer: The outcome was “inactive”.

Question: Which outcome does the source give for `CCCCCCCCCCCCCN1CC(C)OC(C)C1` (stereo not given) here?
Answer: Its outcome is “inactive”.

Question: `ClC1=C(Cl)[C@]2(Cl)[C@H]3[C@H]([C@@H]4C=C[C@H]3C4)[C@@]1(Cl)C2(Cl)Cl` was tested. Which outcome did it give?
Answer: Its outcome is “inactive”.

Question: Which outcome does the source give for `ClCCOCCCl` here?
Answer: Its outcome is “inactive”.

Question: How did the outcome turn out when `OCCCl` was run?
Answer: Its outcome is “inactive”.

Question: With `ClC1=C(Cl)C2(Cl)C3C(Cl)C=CC3C1(Cl)C2(Cl)Cl` (stereo not given) as the compound, how does the AC50 read?
Answer: The AC50 was 28.6 µM (active).

Question: How did the outcome turn out when `Clc1ccc(C(c2ccc(Cl)cc2)C(Cl)Cl)cc1` was run?
Answer: The outcome was “inactive”.

Question: Which outcome does the source give for `CO[C@@H]1[C@H](OC(=O)NC(=O)CCl)CC[C@]2(CO2)[C@H]1[C@@]1(C)O[C@@H]1CC=C(C)C` here?
Answer: Its outcome is “inactive”.

Question: Which outcome does the source give for `Nc1cc(Cl)cc(C(=O)O)c1Cl` here?
Answer: Its outcome is “inactive”.

Question: How did the outcome turn out when `Cc1cccc(N)c1N` was run?
Answer: Its outcome is “inactive”.

Question: For `Oc1ccccc1Cl`, which outcome is on record?
Answer: Its outcome is “inactive”.

Question: How did the outcome turn out when `CCOc1cccc(C2(N3CCN(c4ccccc4)CC3)CCC(C)CC2)c1` (stereo not given) was run?
Answer: The outcome was “inactive”.

Question: For `O=C(Nc1ccccc1)c1ccccc1I`, which outcome is on record?
Answer: The outcome was “inactive”.

— PubChem BioAssay (EPA / NIEHS)
